In the supplement of paper PMC7866885, “A novel bicyclic 2,4-diaminopyrimidine inhibitor of Streptococcus suis dihydrofolate reductase” (PeerJ, 2021):
± gives the standard deviation.

How the values were obtained:
Streptococcus suis HE06 = experiment: percent growth relative to DMSO control; higher = less growth inhibition; details: 10 µM; incubation time 18 h
Procedure: (§1)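 CLSI broth microdilution: 5x10^4 CFU of Streptococcus suis (strain P1/7 or HE06) incubated with 10 µM Pathogen Box compound in cation-adjusted Mueller Hinton broth, 37 °C, 5% CO2, 18 h. Growth read as OD600 and expressed as percent of the DMSO-treated control (100%); mean ± SD of three independent experiments.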

Streptococcus suis P1/7 = experiment: as above; details: 10 µM; incubation time 18 h
Procedure: as §1

Row | SMILES | percent growth (Streptococcus suis HE06) | percent growth (Streptococcus suis P1/7)
1 | Cc1nn2c(=O)c3c([nH]c2c1-c1ccc(Cl)cc1)CCCC3 | 0.386 ± 8.7% | 12.7 ± 22%
2 | Nc1ncnc2[nH]nc(Cc3cccc4ccccc34)c12 | 104 ± 35% | 66.1 ± 20%
3 | COc1ccc(Cn2cnc3c(-c4ccco4)nc(Cl)nc32)cc1 | 88.5 ± 13% | 102 ± 42%
4 | CC(=O)Nc1ccc(-c2noc(CC3CCCN(Cc4cccc(F)c4C)C3)n2)cc1 (configuration not stated) | 109 ± 44% | 108 ± 44%
5 | Cc1ccc(S(=O)(=O)N2CCN(C(=O)c3cc(-c4ccccc4)[nH]n3)CC2)cc1 | 118 ± 39% | 83.1 ± 19%
6 | CCS(=O)(=O)N(Cc1ccco1)Cc1cc2ccc(C)cc2nc1O | 90.6 ± 1.9% | 77.1 ± 19%
7 | CC(C)(C)C(=O)N(CCCCCCN1C[C@H](O)[C@@H](O)[C@H](O)[C@H]1CO)C1CCCCCC1 | 122 ± 27% | 130 ± 56%
8 | CCOC(=O)c1cc(-c2csc(Nc3c(C)cc(C)cc3C)n2)on1 | 91.3 ± 6% | 108 ± 60%
9 | CC(C)C(Oc1cccc2ccccc12)C(=O)O (configuration not stated) | 87 ± 4.3% | 64 ± 22%
10 | COc1nc2ccc(Br)cc2cc1[C@@H](c1ccccc1)[C@@](O)(CCN(C)C)c1cccc2ccccc12 | 59.8 ± 13% | 68.8 ± 37%
11 | COc1cc(C(F)(F)F)nc2ccc(C)c(N)c12 | 101 ± 4.2% | 95.8 ± 24%
12 | N#Cc1ccc(-c2ccc(OCC(N)=O)cc2)cc1 | 91.4 ± 11% | 94.4 ± 35%
13 | COc1ccc(-c2nn(C(C)C)c3ncnc(N)c23)cc1OC | 112 ± 26% | 121 ± 74%
14 | c1cncc(NCc2ccc(-c3cc4ccncc4cc3OC3CCNCC3)s2)c1 | 100 ± 18% | 66.3 ± 22%
15 | CN1CCCC1CCO[C@](C)(c1ccccc1)c1ccc(Cl)cc1 (some centres not stated) | 86.3 ± 9.2% | 78.1 ± 43%
16 | Nc1ncnc2c1c(Cc1cccc3ccccc13)nn2CC1CCNCC1 | 105 ± 44% | 75 ± 5.4%
17 | Cc1cc(Nc2ccc(C(F)(F)F)cc2)n2ccnc2n1 | 113 ± 12% | 97.6 ± 41%
18 | NS(=O)(=O)c1cccc(-c2ccc3ncc(N4CCOCC4)nc3c2)c1 | 99.2 ± 34% | 71.6 ± 6.4%
19 | COc1ccc(CCN2CCC(NCc3cccc(N(C)C)c3)CC2)cc1 | 98.6 ± 35% | 67.3 ± 22%
20 | O=C(Nc1ccccc1)c1ccc(-c2cc3ccncc3cc2OC2CCNCC2)s1 | 85.8 ± 20% | 72.3 ± 8.4%
21 | CC1COC2(CCN(c3nc(=O)c4cc(C(F)(F)F)cc([N+](=O)[O-])c4s3)CC2)O1 (configuration not stated) | 80.1 ± 1.6% | 81.2 ± 24%
22 | c1csc(-c2cnc3sc(NCC4CCOCC4)nn23)c1 | 109 ± 22% | 91.2 ± 16%
23 | O=C(c1[nH]nc2c1CCCC2)N1CCN(Cc2ccc3c(c2)OCO3)CC1 | 81.9 ± 4.7% | 99.9 ± 45%

Row | SMILES | percent growth (Streptococcus suis HE06) | percent growth (Streptococcus suis P1/7)
24 | N#Cc1nc(-c2ccccc2F)oc1NCCc1ccccc1 | 113 ± 30% | 98.7 ± 25%
25 | N=C(N)c1ccc(-c2cc(-c3ccccc3)on2)cc1 | 85.2 ± 3% | 106 ± 55%
26 | COc1ccc(C2CC(c3cccs3)=NN2C(=O)c2ccco2)cc1OC (configuration not stated) | 75.4 ± 3% | 99.7 ± 26%
27 | CCOC(=O)c1noc(N)c1-c1ccccc1 | 107 ± 2.4% | 113 ± 32%
28 | Cc1noc(C)c1C(=O)N1CCCC(c2[nH]c3c(C)cccc3c2-c2ccncc2)C1 (configuration not stated) | 90.2 ± 6.2% | 90.5 ± 20%
29 | Nc1ncc(Br)cc1-c1nc2cc(Cl)cnc2[nH]1 | 92.2 ± 8.1% | 100 ± 9.8%
30 | NCCC(O)C(=O)N[C@@H]1C[C@H](N)[C@@H](OC2O[C@H](CN)[C@@H](O)[C@H](O)[C@H]2O)[C@H](O)C1OC1O[C@H](CO)[C@@H](O)[C@H](N)[C@H]1O (some centres not stated) | 104 ± 4.8% | 87.5 ± 38%
31 | O[C@@H](c1cc(C(F)(F)F)nc2c(C(F)(F)F)cccc12)[C@H]1CCCCN1 | 94 ± 6.1% | 97.7 ± 18%
32 | CC1=Nc2ccc(Cl)cc2C(c2ccccc2)N1CCNC(=O)CN(C)C (configuration not stated) | 84.8 ± 4.2% | 84.5 ± 16%
33 | OCc1ccc(-c2cncc(Nc3cccc(Cl)c3)c2)cc1 | 88 ± 13% | 69.8 ± 33%
34 | COc1ccc(-c2onc(C(F)(F)F)c2-c2ccc(Cl)cc2)c(O)c1 | 26.1 ± 45% | 19.4 ± 34%
35 | Cc1cc(C)n2nc(C(=O)Nc3cc(C(F)(F)F)ccc3N3CCOCC3)nc2n1 | 240 ± 280% | 81.4 ± 16%
36 | CCCn1c(NC(=O)c2ccc3ccccc3n2)nc2ccccc21 | 0% | 0.618 ± 1.5%
37 | Cc1ccccc1CN1CCC(O)(c2ccc(Cl)c(C(F)(F)F)c2)CC1 | 93.7 ± 15% | 102 ± 50%
38 | Nc1ncc(-c2cn[nH]c2)cc1-c1nc2cc(Cl)cnc2[nH]1 | 90.8 ± 5.4% | 74 ± 15%
39 | O=C(Nc1cccc(Cl)c1)c1cnc(N2CCN(c3ccncc3)CC2)c(Cl)c1 | 62 ± 36% | 20.4 ± 12%
40 | OC[C@H]1O[C@@H](n2c3ccc(Cl)cc3c3c(-c4cc5ccccc5o4)ncnc32)C(O)[C@H]1O (some centres not stated) | 93 ± 20% | 74.8 ± 13%
41 | CCOc1ccc(-c2nc(NC(=O)CS(=O)(=O)c3ccccc3)sc2C)cc1 | 76.9 ± 15% | 153 ± 100%
42 | C[C@H]1COc2c(N3CCN(C)CC3)c(F)cc3c(=O)c(C(=O)O)cn1c23 | 1.93 ± 0.63% | 1.55 ± 1.7%
43 | CC(C)(C)OC(=O)N1CCN(c2nccc(-c3ccc(-c4ccc(Cl)cc4)s3)n2)CC1 | 88.2 ± 12% | 129 ± 42%
44 | Cc1cc(C)nc(-n2nc(C)cc2Nc2ccccc2)n1 | 0.964 ± 1.7% | 0.0724 ± 0.12%
45 | O=C(c1ccc(F)cc1)N(CCNc1ccccc1)c1ccccc1 | 106 ± 17% | 122 ± 66%
46 | O=C(C1CCCCC1)N1CC(=O)N2CCc3ccccc3C2C1 (configuration not stated) | 79.3 ± 24% | 102 ± 18%

Row | SMILES | percent growth (Streptococcus suis HE06) | percent growth (Streptococcus suis P1/7)
47 | O=C(c1ccco1)N(CCCn1ccnc1)c1nc2c(Cl)cccc2s1 | 36.6 ± 38% | 34.1 ± 59%
48 | COc1cccc(OC)c1C(=O)Nc1ccc(Cl)c(-c2nc3ccccc3s2)c1 | 98.9 ± 8.3% | 119 ± 45%
49 | O=C(C1CCN(c2nnc(-n3cccc3)s2)CC1)N1CCC(Cc2ccccc2)CC1 | 120 ± 18% | 100 ± 41%
50 | CN1CCN(CCCOc2ncc(Nc3ncc(-c4ccc(C(F)(F)F)c(F)c4)nc3C(N)=O)cn2)CC1 | 114 ± 43% | 97.2 ± 9.4%
51 | O=C1[C@@H](Oc2ccccc2)[C@@H](c2ccc(Cl)cc2)N1CCn1cnc2c(NCc3ccccc3)ncnc21 | 94.9 ± 4.6% | 112 ± 21%
52 | CCc1c(C)nc(-n2nc(C)cc2NC(=O)c2ccccc2SC)[nH]c1=O | 0.0799 ± 0.092% | 1.97 ± 3.8%
53 | COc1ccc2nc(C)cc(OCC(=O)NCc3ccccc3)c2c1 | 91.7 ± 11% | 75.5 ± 9.7%
54 | NCCN(C(=O)c1ccc(Cl)cc1Cl)c1ccc(OCc2ccc(Cl)cc2)cc1 | 68.3 ± 61% | 25 ± 43%
55 | N=C(N)Nc1ccc(-c2ccc(-c3ccc(NC(=N)N)cc3Cl)o2)c(Cl)c1 | 22.2 ± 37% | 23.2 ± 34%
56 | Cc1nnc(NCc2cccc(Cl)c2)c2ccccc12 | 80.1 ± 8.7% | 85.4 ± 29%
57 | O=C(NC1CCCCC1)N1CCN(Cc2ccc3c(c2)OCO3)CC1 | 78.5 ± 7.2% | 52.2 ± 38%
58 | CC1=NN(c2nc3ccccc3s2)C(=O)C1Cc1cccc2ccccc12 (configuration not stated) | 0.762 ± 0.8% | 3.74 ± 3.5%
59 | Cc1nc(-c2ccccn2)nc(N2CCC(Cc3ccccc3)C2)c1Cl (configuration not stated) | 0.933 ± 1.6% | -0.158 ± 0.27%
60 | NS(=O)(=O)c1cncc(-c2ccc3nccc(-c4cn[nH]c4)c3n2)c1 | 102 ± 33% | 77.6 ± 23%
61 | c1ccc(-c2nc(NC3CCCCC3)cc(C3CC3)n2)nc1 | 7.51 ± 12% | 0.494 ± 1.2%
62 | NCC(=O)N1CCn2c(nc(-c3ccccc3)c2Nc2ccc3c(c2)OCO3)C1 | 97.6 ± 33% | 71.3 ± 25%
63 | COc1ccc(-c2cnc3ccc(N4CCCC4)nn23)cc1OC | 48.8 ± 40% | 77.7 ± 7.5%
64 | CCOc1ccc(OCC(=O)Nc2cc(C)cc(C)c2)cc1 | 96.3 ± 4.6% | 94.3 ± 16%
65 | CCCCN(CCCC)c1c(C#N)cc(S(=O)(=O)Nc2ccccc2)cc1C#N | 86.6 ± 25% | 69.8 ± 27%
66 | CCc1ccc([C@@H]2C[C@H](C(F)(F)F)n3ncc(C(=O)NCc4ccc(OC)cc4)c3N2)cc1 | 92.3 ± 12% | 75.4 ± 5.3%
67 | CC1(COc2ccc(N3CCC(Oc4ccc(OC(F)(F)F)cc4)CC3)cc2)Cn2cc([N+](=O)[O-])nc2O1 (configuration not stated) | 91.7 ± 9.5% | 114 ± 61%
68 | COc1ccc(Nc2ccccc2NC(=O)c2ccc(O)nc2)cc1 | 86.7 ± 11% | 99.1 ± 41%
69 | COc1cccc(-n2nnnc2S(=O)(=O)Cc2ccccc2)c1 | 33.8 ± 19% | 64.7 ± 47%

Row | SMILES | percent growth (Streptococcus suis HE06) | percent growth (Streptococcus suis P1/7)
70 | Cc1ccc2c(c1C)NC(=O)C21NN=C(c2ccccc2)S1 (configuration not stated) | 0.434 ± 0.78% | 0.432 ± 0.48%
71 | N#Cc1ccc(-c2cnc(N)c(-c3ccc(C(N)=O)cc3)n2)cc1 | 114 ± 46% | 73.1 ± 4.3%
72 | Cc1cc(O)nc(-n2nc(C)cc2C)n1 | 18.2 ± 21% | 2.28 ± 2.3%
73 | Cc1ccc2[nH]c3c(NCCN(C)C)ncnc3c2c1 | 96.1 ± 12% | 172 ± 110%
74 | CCC(C)NC(=O)c1ccc(NC(=O)C2(c3ccccc3)CCCC2)cc1 (configuration not stated) | 105 ± 27% | 78.1 ± 25%
75 | N#Cc1nc(-c2ccccc2)oc1S(=O)(=O)c1ccc(Cl)cc1 | 96.9 ± 9.2% | 85.2 ± 19%
76 | Cc1cc(OCC(=O)Nc2ccc(C(C)C)cc2)n(C)c(=O)c1C#N | 99.6 ± 7.3% | 79 ± 12%
77 | CCOC(=O)NC(=O)c1ccsc1NC(=O)c1nc2ccccc2s1 | 0.167 ± 0.2% | 5.08 ± 8.2%
78 | CCn1ncc2c(NC3CCOCC3)c(CNC(=O)c3ccnn3C)c(C)nc21 | 109 ± 24% | 85.7 ± 26%
79 | O=C(Nc1ccc(C(F)(F)F)c(C(F)(F)F)c1)c1cc(Cl)ccc1O | 0% | 6.44 ± 11%
80 | CCCCCCCCCCCCCCCCOP(=O)([O-])OCC[N+](C)(C)C | 117 ± 7.1% | 112 ± 40%
81 | CCOc1ccc(-c2nc(CNCCc3ccc(F)cc3)cs2)cc1 | 97.3 ± 4.6% | 29.5 ± 51%
82 | CN1CCN(c2nccc3[nH]c(-c4cccc(F)c4)cc23)CC1 | 97.4 ± 6.1% | 96 ± 26%
83 | CCc1cc(=O)n(C)c(SC(C)C(=O)Nc2ccc(F)cc2)n1 (configuration not stated) | 110 ± 23% | 74.8 ± 63%
84 | CC1(C)Cc2c(c(N3CCOCC3)nc3snc(Br)c23)CO1 | 94.1 ± 2% | 82.2 ± 20%
85 | CC(=O)NCC1CN(c2ccc(-c3ccc(CO)cc3)c(F)c2)C(=O)O1 (configuration not stated) | 0% | 0.214 ± 0.37%
86 | CCc1nc2ccccc2n1CC(O)COc1cc(C)ccc1Cl (configuration not stated) | 65.7 ± 22% | 103 ± 41%
87 | CC(C)C(NC(=O)Cc1cccc2ccccc12)C(=O)Nc1cccc(C#N)c1 (configuration not stated) | 84.6 ± 21% | 158 ± 100%
88 | O=C(NCCc1ccccc1)c1cc(-c2cccnc2)cnc1NCC1CC1 | 88.2 ± 20% | 59.7 ± 23%
89 | C[C@]1(O)C[C@@H](c2nc(-c3ccc4ccc(-c5ccccc5)nc4c3)c3c(N)nccn32)C1 | 81.6 ± 9.1% | 97 ± 18%
90 | O=C([C@@H](c1ccc(Cl)cc1)c1cccnc1)N1CCN(c2ccc(C(F)(F)F)cc2)CC1 | 89 ± 10% | 75.6 ± 12%
91 | Cc1ccc(C(=O)Nc2ccc(S(=O)(=O)O)c3cc(S(=O)(=O)O)cc(S(=O)(=O)O)c23)cc1NC(=O)c1cccc(NC(=O)Nc2cccc(C(=O)Nc3cc(C(=O)Nc4ccc(S(=O)(=O)O)c5cc(S(=O)(=O)O)cc(S(=O)(=O)O)c45)ccc3C)c2)c1 | 78.7 ± 8.8% | 85.9 ± 15%
